Data: PubChem BioAssay (EPA / NIEHS)
Results filed as inconclusive are left out. Activity calls are given as the source filed them. The calls were made as follows, unless noted: active = hit-call score of the fitted dose curve at least 0.9, where 1 is the maximum; inactive = score below 0.9.

Experiments:
[1] = read-out: E-selectin (Homo sapiens) (UniProt P16581); assay: BSK_3C_Eselectin: BioMAP Diversity Plus: 3C Assay for Eselectin Biomarker Activity (AID 2283015); settings: primary human endothelial cells (HUVEC); actives raise or lower the signal
How it was run: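 HUVEC, 3C stimulation; compound exposure 24 h; E-selectin by ELISA; gain- or loss-of-signal fitted bidirectionally vs DMSO baseline.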

[2] = read-out: Interleukin-1 alpha (IL1a), IL1A (gene 3552); assay: BSK_BE3C_IL1a: BioMAP Diversity Plus: BE3C Assay for Interleukin-1 alpha (IL1a) Biomarker Activity (AID 2283016); settings: primary human bronchial epithelial cells; actives raise or lower the signal
How it was run: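 IL-1a measured by ELISA after 24 h treatment of human primary bronchial epithelial cells, with gain or loss of signal fitted versus DMSO. Parallel cultures stained with SRB gauge overt cytotoxicity.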

[3] = read-out: Monocyte Chemoattractant Protein-1 (MCP1), CCL2 (gene 6347); assay: BSK_3C_MCP1: BioMAP Diversity Plus: 3C Assay for Monocyte Chemoattractant Protein-1 (MCP1) Biomarker Activity (AID 2283017); settings: primary human endothelial cells (HUVEC); actives raise or lower the signal
How it was run: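 HUVEC, 3C system; 24 h chemical exposure; MCP-1 by ELISA; bidirectional curve fit vs DMSO baseline.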

[4] = read-out: Human Leukocyte Antigen - DR isotype (HLADR), HLA-DRA (gene 3122); assay: BSK_3C_HLADR: BioMAP Diversity Plus: 3C Assay for Human Leukocyte Antigen - DR isotype (HLADR) Biomarker Activity (AID 2283019); settings: primary human endothelial cells (HUVEC); actives raise or lower the signal
How it was run: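 HUVEC, 3C stimulation, 24 h post-dose; HLA-DR by ELISA; bidirectional curve fit vs DMSO baseline; gain or loss of signal scored.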

[5] = read-out: Interleukin-8 (IL8), CXCL8 (gene 3576); assay: BSK_3C_IL8: BioMAP Diversity Plus: 3C Assay for Interleukin-8 (IL8) Biomarker Activity (AID 2283020); settings: primary human endothelial cells (HUVEC); actives raise or lower the signal
How it was run: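 IL-8 was measured by ELISA in HUVEC cultures 24 h after chemical dosing, with gain or loss of signal fitted relative to DMSO. Parallel SRB total-protein staining tracked overt cytotoxicity.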

[6] = read-out: Monokine induced gamma interferon (MIG), CXCL9 (gene 4283); assay: BSK_3C_MIG: BioMAP Diversity Plus: 3C Assay for Monokine induced gamma interferon (MIG) Biomarker Activity (AID 2283021); settings: primary human endothelial cells (HUVEC); actives raise or lower the signal;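 as to AC50: MIG protein level measured by immunoassay in the treated endothelial cultures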
How it was run: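 ELISA measurement of MIG in human umbilical vein endothelial cells 24 h after treatment. Cytotoxicity tracked by SRB staining in parallel cultures; gain or loss of signal fitted relative to DMSO.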

[7] = BSK_3C_SRB: Viability Assessment in the BioMAP Diversity Plus: 3C Assay (AID 2283023); settings: primary human endothelial cells (HUVEC);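 also: fitted both ways against DMSO so a hit may be signal rise or drop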
How it was run: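 HUVEC, 24 h post-dose; 10% TCA fix, 0.1% SRB stain, A560 nm. Bidirectional curve fit vs DMSO negative control.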

[8] = read-out: Matrix Metallopeptidase 1 (MMP1), MMP1 (gene 4312); assay: BSK_BE3C_MMP1: BioMAP Diversity Plus: BE3C Assay for Matrix Metallopeptidase 1 (MMP1) Biomarker Activity (AID 2283024); settings: primary human bronchial epithelial cells; actives raise or lower the signal
How it was run: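 ELISA measurement of MMP-1 after 24 h compound exposure of primary human bronchial epithelial cells. Changes in either direction fitted relative to DMSO; parallel SRB staining checked overt cytotoxicity.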

[9] = BSK_3C_Vis: BioMAP Diversity Plus: 3C Assay for Morphology Visualization (AID 2283025); settings: primary human endothelial cells (HUVEC);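 also: fitted both ways so gain or loss versus DMSO counts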
How it was run: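 Light-microscopy visualization of HUVEC cultures at 24 h post-treatment, with DMSO as baseline for bidirectional fitting.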

[10] = read-out: Pselectin, SELP (gene 6403); assay: BSK_4H_Pselectin: BioMAP Diversity Plus: 4H Assay for Pselectin Biomarker Activity (AID 2283026); settings: primary human endothelial cells (HUVEC); actives raise or lower the signal
How it was run: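 ELISA of surface P-selectin on HUVEC, 24 h after dosing, with parallel SRB staining (0.1% after 10% TCA fixation, 560 nm) for overt cytotoxicity. Activity fitted in both directions relative to DMSO.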

[11] = BSK_4H_SRB: Viability Assessment in the BioMAP Diversity Plus: 4H Assay (AID 2283027); settings: primary human endothelial cells (HUVEC);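 also: cells exposed to compound for 24 h before staining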;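 as to AC50: curves fitted both ways versus DMSO so AC50 may be loss or gain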
How it was run: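 Cytotoxicity read-out in primary human endothelial cells: after 24 h compound exposure, cells were TCA-fixed (10%), stained with 0.1% SRB and absorbance taken at 560 nm. Values fitted in both directions relative to DMSO.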

[12] = BSK_BE3C_SRB: Viability Assessment in the BioMAP Diversity Plus: BE3C Assay (AID 2283028); settings: primary human bronchial epithelial cells;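 as to AC50: fitted both ways so AC50 may mark signal gain or loss versus DMSO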
How it was run: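 Primary human bronchial epithelium; chemical dosing, 24 h; 10% TCA fix, 0.1% SRB stain, A560; bidirectional fit vs DMSO baseline.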

[13] = read-out: Thrombomodulin, THBD (gene 7056); assay: BSK_3C_Thrombomodulin: BioMAP Diversity Plus: 3C Assay for Thrombomodulin Biomarker Activity (AID 2283029); settings: primary human endothelial cells (HUVEC); actives raise or lower the signal
How it was run: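 ELISA measurement of thrombomodulin on HUVEC surface 24 h after chemical dosing; activity fitted in both directions relative to DMSO vehicle.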

[14] = read-out: Vascular endothelial growth factor receptor 2 (Homo sapiens) (UniProt P35968); assay: BSK_4H_VEGFRII: BioMAP Diversity Plus: 4H Assay for Vascular endothelial growth factor receptor 2 (VEGFR2) Biomarker Activity (AID 2283031); settings: primary human endothelial cells (HUVEC); actives raise or lower the signal
How it was run: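 HUVEC (human primary), 4H system; 24 h post-dose; VEGFRII by ELISA; bidirectional curve fit vs DMSO baseline; gain or loss of signal scored.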

[15] = read-out: Human Leukocyte Antigen - DR isotype (HLADR), HLA-DRA (gene 3122); assay: BSK_BE3C_HLADR: BioMAP Diversity Plus: BE3C Assay for Human Leukocyte Antigen - DR isotype (HLADR) Biomarker Activity (AID 2283032); settings: primary human bronchial epithelial cells; actives raise or lower the signal
How it was run: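 Cell-surface HLA-DR ELISA readout at 24 h after dosing in the BE3C primary human lung bronchial epithelial system; gain or loss of signal against DMSO, with parallel sulforhodamine B staining of total protein for overt cytotoxicity.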

[16] = read-out: Monocyte Chemoattractant Protein-1 (MCP1), CCL2 (gene 6347); assay: BSK_4H_MCP1: BioMAP Diversity Plus: 4H Assay for Monocyte Chemoattractant Protein-1 (MCP1) Biomarker Activity (AID 2283018); settings: primary human endothelial cells (HUVEC); actives raise or lower the signal
How it was run: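 ELISA of MCP-1 (CCL2) 24 h after chemical dosing of HUVEC in the BioMAP 4H system. Gain or loss versus DMSO fitted; parallel SRB staining (560 nm) tracked overt cytotoxicity.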

[17] = read-out: Vascular cell adhesion molecule 1 (VCAM1), VCAM1 (gene 7412); assay: BSK_4H_VCAM1: BioMAP Diversity Plus: 4H Assay for Vascular cell adhesion molecule 1 (VCAM1) Biomarker Activity (AID 2283033); settings: primary human endothelial cells (HUVEC); actives raise or lower the signal
How it was run: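 VCAM-1 ELISA read 24 h after chemical dosing of HUVEC in the BioMAP 4H system, with gain or loss of signal fitted relative to DMSO. Parallel SRB staining (560 nm) checked overt cytotoxicity.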

[18] = read-out: Interferon-gamma inducible Protein 10 (IP10), CXCL10 (gene 3627); assay: BSK_BE3C_IP10: BioMAP Diversity Plus: BE3C Assay for Interferon-gamma inducible Protein 10 (IP10) Biomarker Activity (AID 2283034); settings: primary human bronchial epithelial cells; actives raise or lower the signal
How it was run: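 IP-10 quantified by ELISA in human primary bronchial epithelial cell cultures at 24 hours post-dosing. Gain or loss of signal fitted relative to DMSO; parallel SRB staining assessed overt cytotoxicity.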

[19] = target: human Vitamin D Receptor (VDR), VDR (gene 7421) (UniProt P11473); assay: ATG_VDR_TRANS: Attagene TRANS-FACTORIAL HepG2 Assay for human Vitamin D Receptor (VDR) (AID 2283022; active = hit-call score of the fitted dose curve at least 0.9, where 1 is the maximum)
Sequence of human Vitamin D Receptor (VDR), VDR (gene 7421) (P11473 whole entry, looked up, the tested form may be a part): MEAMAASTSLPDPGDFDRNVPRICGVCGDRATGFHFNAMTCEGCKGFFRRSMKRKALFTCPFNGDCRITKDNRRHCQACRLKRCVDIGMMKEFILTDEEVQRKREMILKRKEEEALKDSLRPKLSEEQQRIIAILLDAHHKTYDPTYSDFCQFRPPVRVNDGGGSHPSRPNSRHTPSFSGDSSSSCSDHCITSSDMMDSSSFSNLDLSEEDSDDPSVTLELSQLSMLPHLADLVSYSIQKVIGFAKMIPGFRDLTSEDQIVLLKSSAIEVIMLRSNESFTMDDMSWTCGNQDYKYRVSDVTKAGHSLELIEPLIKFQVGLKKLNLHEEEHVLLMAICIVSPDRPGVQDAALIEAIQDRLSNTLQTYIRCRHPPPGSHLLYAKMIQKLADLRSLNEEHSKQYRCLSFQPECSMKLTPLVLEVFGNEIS
How it was run: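 RT-PCR/capillary electrophoresis read-out of reporter mRNA induction in transiently transfected HepG2; 24 h dosing; chimeric NR-Gal4 (TRANS format); gain-of-signal fit against DMSO baseline.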

[20] = read-out: Urokinase-type plasminogen activator receptor (uPAR), PLAUR (gene 5329); assay: BSK_4H_uPAR: BioMAP Diversity Plus: 4H Assay for Urokinase-type plasminogen activator receptor (uPAR) Biomarker Activity (AID 2283030); settings: primary human endothelial cells (HUVEC); actives raise or lower the signal
How it was run: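 HUVEC, 24 h post-dose; uPAR by ELISA; bidirectional fit vs DMSO baseline.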

Measured: AC50

Sequence of E-selectin (Homo sapiens) (P16581 whole entry, looked up): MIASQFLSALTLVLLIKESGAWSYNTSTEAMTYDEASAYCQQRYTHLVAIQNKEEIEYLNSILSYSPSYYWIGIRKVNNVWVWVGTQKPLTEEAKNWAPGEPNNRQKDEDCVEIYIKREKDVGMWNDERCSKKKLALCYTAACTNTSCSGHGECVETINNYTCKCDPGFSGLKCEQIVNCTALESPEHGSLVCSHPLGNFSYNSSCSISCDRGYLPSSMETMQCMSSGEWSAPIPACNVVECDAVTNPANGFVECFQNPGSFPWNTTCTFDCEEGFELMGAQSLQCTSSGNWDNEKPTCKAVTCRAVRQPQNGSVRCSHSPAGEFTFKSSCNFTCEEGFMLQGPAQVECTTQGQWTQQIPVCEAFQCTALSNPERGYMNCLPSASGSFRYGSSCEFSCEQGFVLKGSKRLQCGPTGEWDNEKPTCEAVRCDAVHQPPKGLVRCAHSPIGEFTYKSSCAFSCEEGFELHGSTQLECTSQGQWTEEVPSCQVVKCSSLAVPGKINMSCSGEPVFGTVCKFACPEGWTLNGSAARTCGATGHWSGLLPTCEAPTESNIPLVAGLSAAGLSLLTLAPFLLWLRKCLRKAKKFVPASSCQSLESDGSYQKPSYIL

CCC(=O)C(CC(C)N(C)C)(c1ccccc1)c1ccccc1 (stereo not given)
inactive: [1] | [2] | [3] | [4] | [5] | [6] | [7] | [8] | [9] | [10] | [11] | [12] | [13] | [14] | [15]

CCSC(C)CC1CC(=O)C(C(CC)=NOC/C=C/Cl)=C(O)C1 (stereo not given)
inactive: [1] | [3] | [16] | [4] | [5] | [6] | [7] | [8] | [9] | [10] | [11] | [12] | [14] | [15] | [17] | [18]

CC(C)CCCCCCOC(=O)c1ccccc1C(=O)OCCCCCCC(C)C
inactive: [1] | [2] | [3] | [4] | [5] | [6] | [19] | [7] | [8] | [10] | [11] | [12] | [14] | [15] | [17]

Nc1cccc2ccccc12
inactive: [1] | [2] | [3] | [4] | [5] | [6] | [7] | [8] | [9] | [10] | [11] | [12] | [20] | [15] | [17]

CC(C)(OO)c1ccccc1
inactive: [1] | [2] | [3] | [16] | [4] | [5] | [6] | [19] | [7] | [8] | [10] | [11] | [12] | [14] | [15] | [17] | [18]

O=[N+]([O-])c1ccc(O)c([N+](=O)[O-])c1
active: [4] 28 µM
inactive: [1] | [2] | [3] | [16] | [5] | [6] | [7] | [8] | [10] | [11] | [12] | [14] | [15]

CCN1CCC2(CC1)COc1cc3c(cc12)N(C(=O)c1ccc(-c2ccc(-c4nnc(C)o4)cc2C)cc1)CC3
inactive: [19] | [8] | [13] | [14]
active: [1] 28 µM | [2] 13.8 µM | [3] 14 µM | [16] 26 µM | [4] 13 µM | [5] 18.4 µM | [6] 32.3 µM | [7] 6.23 µM | [10] 12 µM | [11] 23.1 µM | [12] 12.9 µM | [20] 18.7 µM | [15] 10.5 µM

C=CC(=O)OCCCCCC(C)C
inactive: [1] | [3] | [16] | [4] | [5] | [6] | [19] | [7] | [8] | [10] | [11] | [12] | [20] | [14] | [15] | [17]

O=C(O)C(Cl)(Cl)Cl
inactive: [1] | [3] | [16] | [4] | [5] | [6] | [19] | [7] | [8] | [9] | [10] | [11] | [12] | [20] | [14] | [15] | [17]

CCOP(=S)(OCC)Oc1nc(Cl)c(Cl)cc1Cl
active: [1] 37.1 µM | [3] 33.1 µM | [4] 28.2 µM | [5] 31.1 µM | [7] 30.2 µM | [10] 32 µM | [17] 15.8 µM
inactive: [2] | [6] | [19] | [8] | [11] | [12] | [13] | [14] | [15]

O=Cc1cccc(Oc2ccccc2)c1
inactive: [1] | [2] | [3] | [16] | [4] | [5] | [6] | [19] | [7] | [8] | [10] | [11] | [12] | [13] | [14] | [15]

CCOP(=S)(OCC)SCCS(=O)(=O)CC
inactive: [1] | [3] | [16] | [4] | [5] | [6] | [19] | [7] | [8] | [10] | [11] | [12] | [14] | [15] | [17] | [18]

O=S(=O)(c1ccc(Cl)cc1)c1ccc(Cl)cc1
inactive: [1] | [2] | [3] | [16] | [4] | [5] | [6] | [19] | [7] | [8] | [10] | [11] | [12] | [20] | [14] | [15]

COC(=O)c1sccc1S(=O)(=O)NC(=O)Nc1nc(C)nc(OC)n1
inactive: [1] | [2] | [3] | [4] | [5] | [6] | [7] | [8] | [9] | [10] | [11] | [12] | [14] | [15]
